Assay results: PubChem BioAssay AID504715 (Sanford-Burnham Center for Chemical Genomics, 2011)
The other results are listed elsewhere or left out. A number with no mark means an inactive call.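 The calls were made as follows: active = compounds giving 40% or more inhibition at 20 µM in any one of the three replicates; inactive = the rest.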

What follows are compounds tested against Uracil-DNA glycosylase (Escherichia coli (strain K12)) (UniProt P12295) (assay: E. coli UDG inhibitors, confirmation, counter-screen for APOBEC3G inhibitor project, biochemical, single concentration, fluorescence, FAM/TAMRA oligo (AID 504715;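 also: plate controls were DMSO wells with UDG and oligo for no effect and DMSO wells lacking both for full effect; inhibitors lower the FAM signal released by uracil excision and alkaline cleavage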)). Settings: UDG counterscreen, at 20 µM, stronger effect = higher value.
Chain of Uracil-DNA glycosylase (Escherichia coli (strain K12)) (P12295 whole entry, looked up): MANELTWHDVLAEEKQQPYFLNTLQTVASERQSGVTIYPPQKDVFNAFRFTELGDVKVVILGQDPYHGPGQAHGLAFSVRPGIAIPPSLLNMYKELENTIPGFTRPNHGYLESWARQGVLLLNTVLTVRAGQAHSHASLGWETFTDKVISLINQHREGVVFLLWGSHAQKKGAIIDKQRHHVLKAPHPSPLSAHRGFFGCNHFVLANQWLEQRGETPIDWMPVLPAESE

Row | Structure (SMILES) | inhibition [%]
1 | Cc1ccc(C(=O)c2c(NC(=O)c3ccccc3)sc(C)c2C)cc1 | 2.57
2 | COCc1c(N)c(C)nc(Cl)c1C#N | -3.83
3 | O=C(Cn1cnc([N+](=O)[O-])n1)NCCc1ccccc1 | 5.33
4 | COc1ccc(N2C(=O)CC(Sc3n[nH]c(-c4ccc(C)cc4)n3)C2=O)cc1 (stereo not given) | -1.53
5 | Cc1cc(C)c2c(-c3ccc(F)cc3)c(C#N)c(=O)n(C)c2n1 | -3.68
